Results from PubChem BioAssay.
Values joined by “and” are separate entries in the source; they are usually repeats but may differ in a detail not shown here. Identical values can stand only once. Active and inactive are the calls of the source.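 The calls were made as follows, unless noted: active = normalized viability below 100% at a tested concentration; inactive = the rest.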

What was measured:
[1] = compounds altering circadian rhythm period length – cell-based, LOPAC library, luminescence reporter (AID 2774; call rule not given here;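 also: values are relative to mean of DMSO wells on each plate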); details: circadian reporter cells, at 7 µM, actives lie on both sides
[2] = system: Hepatitis C virus NS3 helicase; experiment: blockers of NS3h binding to ssDNA – biochemical, fluorescence polarization, LOPAC1280 library, primary screen (AID 687035; in the data active = inhibition above about 37%); details: Purified HCV NS3 helicase, Cy5-dT15 ssDNA binding fluorescence polarization; stronger effect = higher value; concentration not given here
[3] = biological target: 6-phosphogluconate dehydrogenase, decarboxylating (Homo sapiens) (UniProt P52209); experiment: inhibition of human phosphogluconate dehydrogenase – biochemical, recombinant enzyme, NADPH absorbance, primary screen (AID 1159550;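 active = at least 20% inhibition of 6-phosphogluconate dehydrogenase activity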); details: recombinant 6PGD, NADPH absorbance 341 nm; at 10 µM; stronger effect = higher value
Chain of 6-phosphogluconate dehydrogenase, decarboxylating (Homo sapiens) (P52209 whole entry, looked up): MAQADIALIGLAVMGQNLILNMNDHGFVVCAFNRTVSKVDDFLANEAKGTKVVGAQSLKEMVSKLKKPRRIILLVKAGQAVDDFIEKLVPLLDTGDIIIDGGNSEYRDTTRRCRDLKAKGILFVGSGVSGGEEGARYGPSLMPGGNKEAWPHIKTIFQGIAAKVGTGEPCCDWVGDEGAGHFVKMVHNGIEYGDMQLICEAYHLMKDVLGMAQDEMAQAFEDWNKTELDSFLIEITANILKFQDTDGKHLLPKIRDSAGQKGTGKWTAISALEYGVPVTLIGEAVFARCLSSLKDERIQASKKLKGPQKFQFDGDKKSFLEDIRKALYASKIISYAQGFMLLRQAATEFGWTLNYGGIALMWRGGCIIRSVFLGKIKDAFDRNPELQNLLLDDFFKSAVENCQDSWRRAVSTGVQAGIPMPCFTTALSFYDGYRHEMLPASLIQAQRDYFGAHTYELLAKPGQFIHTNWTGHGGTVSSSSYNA

[4] = EMT-state selective cytotoxicity in co-culture – imaging, PC-3E GFP, TEM4-18 mCherry, primary screen (AID 1345086;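 active = compounds killing one labelled cell type while sparing the other, by normalised counts and ratio limits, not self-fluorescent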;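 also: cells exposed to compound for 72 h before imaging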;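 as to red/green cell ratio (normalised): normalised mesenchymal count divided by normalised epithelial count so high means epithelial killing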); details: PC-3E GFP / TEM4-18 mCherry co-culture, imaging cell counts, at 1 µM
[5] = viability loss with induced miR-34 in A549 – imaging, A549 dox-inducible miR-34, nuclei and caspase counts, primary screen (AID 1347080;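 active = compounds whose cell count with miR-34 switched on is under 0.7 times the count with it off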); details: A549 miR-34 inducible, Hoechst nuclei count, 48 h
[6] = blockers of cellular phospholipid synthesis – cell-based, LOPAC library, screen 4, primary screen (AID 1347384; call rule not given here); details: animal cells, phospholipid biosynthesis inhibition screen; at 10 µM
[7] = MELAS cybrid and Rieske KO viability enhancers – cell-based, MELAS cybrids, Rieske KO mouse fibroblasts, CellTiter-Glo, primary screen (AID 1508586;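 active = mean z-score across replicates of 1.96 or higher in either the MELAS or the Rieske mutant cell line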;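 also: z relative to plate mean and SD of compound and empty wells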); details: low glucose
[8] = drug combination growth inhibition, ovarian cancer – cell-based, oncology-focused library, rucaparib conditional, profiling panel (AID 1508598); details: patient-derived ovarian cancer cells, CellTiter-Glo viability, 144 h, stronger effect = lower value
[9] = biological target: Mitogen-activated protein kinase 7 (Homo sapiens) (UniProt Q13164); experiment: Gal4-ERK5 driven luciferase induction – cell-based, HTS, primary screen (AID 1508626;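 active = luciferase signal above three times the same-plate solvent-only control wells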;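 also: luciferase driven by Gal4-ERK5 fusion binding five Gal4 sites before minimal TATA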); details: HeLa Gal4-ERK5 transactivation, 18 h, at 5 µM, stronger effect = higher value
Chain of Mitogen-activated protein kinase 7 (Homo sapiens) (Q13164 whole entry, looked up, the tested form may be a part): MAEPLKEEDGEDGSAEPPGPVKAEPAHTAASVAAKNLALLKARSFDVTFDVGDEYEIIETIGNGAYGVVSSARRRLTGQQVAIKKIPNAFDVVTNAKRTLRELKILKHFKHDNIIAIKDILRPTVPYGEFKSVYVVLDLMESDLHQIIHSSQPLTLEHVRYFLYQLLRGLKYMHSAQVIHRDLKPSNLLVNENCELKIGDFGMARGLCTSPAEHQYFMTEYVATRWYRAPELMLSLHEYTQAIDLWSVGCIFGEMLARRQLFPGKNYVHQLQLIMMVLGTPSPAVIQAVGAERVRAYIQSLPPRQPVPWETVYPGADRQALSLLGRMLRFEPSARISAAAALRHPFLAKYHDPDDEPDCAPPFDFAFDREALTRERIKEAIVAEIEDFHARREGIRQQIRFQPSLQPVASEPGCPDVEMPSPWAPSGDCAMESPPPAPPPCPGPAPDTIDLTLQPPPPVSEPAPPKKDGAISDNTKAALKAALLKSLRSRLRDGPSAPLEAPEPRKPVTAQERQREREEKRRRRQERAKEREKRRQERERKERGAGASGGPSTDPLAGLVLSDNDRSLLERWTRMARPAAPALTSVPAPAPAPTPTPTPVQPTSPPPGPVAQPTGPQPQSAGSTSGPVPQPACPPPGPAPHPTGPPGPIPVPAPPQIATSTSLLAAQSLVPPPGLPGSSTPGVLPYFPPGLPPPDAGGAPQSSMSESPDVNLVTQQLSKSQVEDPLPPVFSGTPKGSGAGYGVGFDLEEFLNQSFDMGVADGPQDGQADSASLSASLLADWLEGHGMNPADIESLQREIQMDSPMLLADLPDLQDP

[10] = galactose survival enhancers in mitochondrial complex I cybrids – cell-based, galactose medium, ATP luminescence, primary screen (AID 1645843;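 active = z-score of at least 1.8 in each of two replicates, scored against plate mean and spread of sample wells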;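 also: positive z means more ATP and so rescue of galactose-driven cybrid death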); details: complex I mutant cybrid cells, 72 h, stronger effect = higher value

Question: Which period change [1] does the source give for `O=C(CCc1ccc(O)cc1)c1c(O)cc(O)cc1O` here?
Answer: 0.135 h (inactive)

Question: What about the inhibition [2] of the same compound?
Answer: -4% (inactive)

Question: And the inhibition [3]?
Answer: 4.36% (inactive)

Question: What about the red/green cell ratio (normalised) ([4]; actives lie on both sides, counts scaled to control wells, 1 = unselective) of the same compound?
Answer: 1.14 (inactive)

Question: And the normalised cell number ([4]; measured here: epithelial PC-3E GFP cell survival)?
Answer: 0.95

Question: What about the normalised cell number ([4]; measured here: mesenchymal TEM4-18 mCherry cell survival) of the same compound?
Answer: 1.08

Question: And the fold change ([5]; stronger effect = lower value, cell number ratio, induced over uninduced)?
Answer: 1 (inactive) and 0.951 (inactive)

Question: And the fold change ([5]; measured here: relative caspase fold change +Dox/-Dox)?
Answer: 1.21 and 0.641

Question: And the cell count ([5]; measured here: total cells with miR-34 induction, stronger effect = lower value)?
Answer: 10100 and 9910

Question: What about the cell count ([5]; measured here: total cells without miR-34 induction) of the same compound?
Answer: 10100 and 10400

Question: What about the outcome [6] of the same compound?
Answer: inactive

Question: What about the z-score ([7]; MELAS cybrid survival, CellTiter-Glo 48 h, stronger effect = higher value) of the same compound?
Answer: -0.355 (inactive)

Question: And the z-score ([7]; Rieske KO mouse fibroblast survival, CellTiter-Glo 72 h)?
Answer: 0.489

Question: What about the viability ([8]; at 0.000305 µM, OCI-C5x cells, with rucaparib 10 µM, 100% = cells with rucaparib alone) of the same compound?
Answer: 108% (inactive)

Question: What about the viability ([8]; at 0.000305 µM, OCI-C5x cells, without rucaparib) of the same compound?
Answer: 119% (inactive)

Question: And the viability ([8]; at 0.000305 µM, OCI-P5x cells, with rucaparib 20 µM, 100% = cells with rucaparib alone)?
Answer: 96.8% (active)

Question: And the viability ([8]; at 0.000305 µM, OCI-P5x cells, without rucaparib)?
Answer: 97% (active)

Question: And the viability ([8]; at 0.00122 µM, OCI-C5x cells, with rucaparib 10 µM, 100% = cells with rucaparib alone)?
Answer: 115% (inactive)

Question: And the viability ([8]; at 0.00122 µM, OCI-C5x cells, without rucaparib)?
Answer: 108% (inactive)

Question: What about the viability ([8]; at 0.00122 µM, OCI-P5x cells, with rucaparib 20 µM, 100% = cells with rucaparib alone) of the same compound?
Answer: 95.8% (active)

Question: What about the viability ([8]; at 0.00122 µM, OCI-P5x cells, without rucaparib) of the same compound?
Answer: 99.2% (active)

Question: And the viability ([8]; at 0.00488 µM, OCI-C5x cells, with rucaparib 10 µM, 100% = cells with rucaparib alone)?
Answer: 122% (inactive)

Question: What about the viability ([8]; at 0.00488 µM, OCI-C5x cells, without rucaparib) of the same compound?
Answer: 115% (inactive)

Question: And the viability ([8]; at 0.00488 µM, OCI-P5x cells, with rucaparib 20 µM, 100% = cells with rucaparib alone)?
Answer: 103% (inactive)

Question: What about the viability ([8]; at 0.00488 µM, OCI-P5x cells, without rucaparib) of the same compound?
Answer: 104% (inactive)

Question: And the viability ([8]; at 0.0195 µM, OCI-C5x cells, with rucaparib 10 µM, 100% = cells with rucaparib alone)?
Answer: 110% (inactive)

Question: And the viability ([8]; at 0.0195 µM, OCI-C5x cells, without rucaparib)?
Answer: 123% (inactive)

Question: What about the viability ([8]; at 0.0195 µM, OCI-P5x cells, with rucaparib 20 µM, 100% = cells with rucaparib alone) of the same compound?
Answer: 104% (inactive)

Question: What about the viability ([8]; at 0.0195 µM, OCI-P5x cells, without rucaparib) of the same compound?
Answer: 110% (inactive)

Question: What about the viability ([8]; at 0.0781 µM, OCI-C5x cells, with rucaparib 10 µM, 100% = cells with rucaparib alone) of the same compound?
Answer: 116% (inactive)

Question: And the viability ([8]; at 0.0781 µM, OCI-C5x cells, without rucaparib)?
Answer: 121% (inactive)

Question: What about the viability ([8]; at 0.0781 µM, OCI-P5x cells, with rucaparib 20 µM, 100% = cells with rucaparib alone) of the same compound?
Answer: 104% (inactive)

Question: And the viability ([8]; at 0.0781 µM, OCI-P5x cells, without rucaparib)?
Answer: 109% (inactive)

Question: And the viability ([8]; at 0.313 µM, OCI-C5x cells, with rucaparib 10 µM, 100% = cells with rucaparib alone)?
Answer: 115% (inactive)

Question: What about the viability ([8]; at 0.313 µM, OCI-C5x cells, without rucaparib) of the same compound?
Answer: 117% (inactive)

Question: What about the viability ([8]; at 0.313 µM, OCI-P5x cells, with rucaparib 20 µM, 100% = cells with rucaparib alone) of the same compound?
Answer: 109% (inactive)

Question: And the viability ([8]; at 0.313 µM, OCI-P5x cells, without rucaparib)?
Answer: 113% (inactive)

Question: What about the viability ([8]; at 1.25 µM, OCI-C5x cells, with rucaparib 10 µM, 100% = cells with rucaparib alone) of the same compound?
Answer: 105% (inactive)

Question: And the viability ([8]; at 1.25 µM, OCI-C5x cells, without rucaparib)?
Answer: 125% (inactive)

Question: And the viability ([8]; at 1.25 µM, OCI-P5x cells, with rucaparib 20 µM, 100% = cells with rucaparib alone)?
Answer: 97.8% (active)

Question: What about the viability ([8]; at 1.25 µM, OCI-P5x cells, without rucaparib) of the same compound?
Answer: 110% (inactive)

Question: What about the viability ([8]; at 5 µM, OCI-C5x cells, with rucaparib 10 µM, 100% = cells with rucaparib alone) of the same compound?
Answer: 109% (inactive)

Question: What about the viability ([8]; at 5 µM, OCI-C5x cells, without rucaparib) of the same compound?
Answer: 132% (inactive)

Question: And the viability ([8]; at 5 µM, OCI-P5x cells, with rucaparib 20 µM, 100% = cells with rucaparib alone)?
Answer: 108% (inactive)

Question: And the viability ([8]; at 5 µM, OCI-P5x cells, without rucaparib)?
Answer: 111% (inactive)

Question: What about the luciferase signal [9] of the same compound?
Answer: 60 AU (inactive)

Question: And the z-score [10]?
Answer: 1.71 (inactive)
